HttQ103 aggreg – reduces HttQ103-GFP aggregates in PC12 cells; Potency, µM (titrated, usually from 46.1 µM), hits mostly inhibitors; AID 1688; hit rate 1.1% among 220,000; PC12 HttQ103-GFP aggregates, Acumen cytometry, 40 h; further: nearly all actives have a fitted effect of over 60% in size
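Quantitative HTS on tebufenozide-induced (100 nM) PC12 cells stably expressing polyQ103 Huntingtin exon 1–GFP. Reduction of bright GFP aggregates, detected by laser scanning cytometry after lysis, identified actives across the titration.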
Lamin A splicing – LMNA splicing modulation; HeLa LMNA splicing GFP/RFP minigene ratio, 48 h; Potency, µM (series often up to 46.1 µM), usual class: inhibitors; hit rate 0.01% among 200,000; active means well fitted inhibition curve with a large enough effect in the signal ratio, with a control signal flat, not every such curve was filed as active; inconclusive means small, poorly fitted or top-dose-only effect, or effect the other way, or a change in a side signal; the % refers to the signal ratio
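Read-out is the ratio of GFP to DsRed2 object intensity, acquired by 488 nm laser-scanning cytometry on HeLa lamin A-EGFP minigene reporter cells. Compound incubation 48 hrs at 37 °C in Opti-MEM with 2% FBS; DMSO 0.5% final.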
KinaseGlo FLuc – blocks Kinase-Glo luciferase, a counter-screen artifact | hit rate 0.28% among 200,000 | AID 1379 | Kinase-Glo luciferase, ATP luminescence, 8 min | Potency, µM (series often up to 38.3 µM), most hits filed as inhibitors | Q27757; further: nearly all actives have a fitted effect of over 60% in size
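Inhibition of Kinase-Glo luciferase light generation was assessed at 10 uM ATP in pH 7.2 imidazole buffer, with luminescence measured after eight minutes at ambient temperature.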
ALDH1A1 block – blocks purified human ALDH1A1 activity. Purified ALDH1A1, NADH fluorescence, propionaldehyde substrate. hit rate 7.3% among 220,000. Potency, µM (doses to about 75.3 µM), most hits filed as inhibitors; active means well fitted inhibition curve with a large enough effect, not every such curve was filed as active; inconclusive means small, poorly fitted or top-dose-only effect, or another doubt; inactive means no such curve, though single readings can be large or run the other way
Target sequence (P00352 whole entry, looked up): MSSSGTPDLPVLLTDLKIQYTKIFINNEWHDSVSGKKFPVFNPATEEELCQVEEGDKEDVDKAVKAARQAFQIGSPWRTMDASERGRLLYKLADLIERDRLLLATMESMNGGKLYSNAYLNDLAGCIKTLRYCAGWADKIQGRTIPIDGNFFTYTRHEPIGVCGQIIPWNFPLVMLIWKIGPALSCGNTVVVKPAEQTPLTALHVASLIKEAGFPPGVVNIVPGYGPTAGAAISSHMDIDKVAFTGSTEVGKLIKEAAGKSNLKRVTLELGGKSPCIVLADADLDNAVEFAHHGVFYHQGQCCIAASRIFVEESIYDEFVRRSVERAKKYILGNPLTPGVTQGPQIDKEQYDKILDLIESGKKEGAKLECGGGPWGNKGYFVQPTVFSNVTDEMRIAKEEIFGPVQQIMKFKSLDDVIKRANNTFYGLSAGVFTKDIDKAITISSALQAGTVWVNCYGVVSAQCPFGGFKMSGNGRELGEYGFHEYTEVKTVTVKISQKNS
HTT cytoprotect – cytoprotection in Huntington HTT-Q103 PC12 cell model | PC12 HTT-Q103 induced, cytoprotection, ATP luminescence, 40 h | hit rate 0.14% among 230,000 | Potency, µM (top dose mostly 56.4 µM), actives largely listed as activators; further: nearly all actives have a fitted effect of over 45% in size
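Cells were plated at 1500 per well in phenol red-free DMEM with 5% equine and 5% calf serum. Tebufenozide (100 nM final) and compounds were added, then ATPlite reagent, and luminescence was read.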
HPGD inh – blocks human HPGD enzyme activity; P15428; hit rate 4.3% among 150,000; purified HPGD, NADH fluorescence kinetic, PGE2 substrate; AID 894; Potency, µM, usual class: inhibitors; active means well fitted inhibition curve with a large enough effect, not every such curve was filed as active; inconclusive means small, poorly fitted or top-dose-only effect, or another doubt; inactive means no such curve, though single readings can be large or run the other way
Target sequence (P15428 whole entry, looked up): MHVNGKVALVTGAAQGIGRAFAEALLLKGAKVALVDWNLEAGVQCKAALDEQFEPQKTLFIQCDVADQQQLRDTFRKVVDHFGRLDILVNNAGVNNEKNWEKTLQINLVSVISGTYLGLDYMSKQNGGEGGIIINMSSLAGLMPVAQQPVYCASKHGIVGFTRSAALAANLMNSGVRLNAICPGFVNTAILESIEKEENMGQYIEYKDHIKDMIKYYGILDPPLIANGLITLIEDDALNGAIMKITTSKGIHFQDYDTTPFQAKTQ
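NADH formation kinetics: reaction with 30 uM PGE2 and 1 mM NAD+ (final), 20 nM enzyme, Tris-HCl pH 8 with Tween 20, after 15 min compound preincubation at room temperature. Fluorescence change, last versus first of five reads.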
Numbers stand for hits; [ ] = remark or other dose. Shown are actives, neighbours in structure and some others; about 9% of the full set was active somewhere. Unless noted, the call rests on the fitted dose curve; in most records, active means well fitted curve in the direction sought with a large enough effect; inconclusive means small, poorly fitted or top-dose-only effect, or another doubt; inactive means no such curve, though single readings can be large; an effect the other way counts as inactive or inconclusive.

`O=C(CCCc1ccccc1)N1CCN(c2ccc([N+](=O)[O-])cc2)CC1` gave HttQ103 aggreg inconclusive, Lamin A splicing inactive[0.0737 µM], KinaseGlo FLuc inactive, ALDH1A1 block 22.4µM, HTT cytoprotect inactive and HPGD inh inactive.
Cc1ccc2nc(NC(=O)Cn3nc(C)c([N+](=O)[O-])c3C)sc2c1 was read as HttQ103 aggreg inactive, Lamin A splicing inconclusive, KinaseGlo FLuc inactive, ALDH1A1 block inactive and HPGD inh inactive.
`CCCCn1c(CN2CCN(c3ccccc3)CC2)nc2c1c(=O)n(C)c(=O)n2C` gave HttQ103 aggreg inconclusive, Lamin A splicing inconclusive, KinaseGlo FLuc inactive, ALDH1A1 block inconclusive, HTT cytoprotect inactive[10 µM] and HPGD inh inactive.
CN(CC(=O)NCc1ccccc1)S(=O)(=O)c1cnc[nH]1 was read as HttQ103 aggreg 0.63µM, Lamin A splicing inactive, KinaseGlo FLuc inactive, ALDH1A1 block inactive and HPGD inh inactive.
Screening Cn1c(=O)n(C)c2cc(NC(=O)CCl)ccc21 returned HttQ103 aggreg inconclusive, Lamin A splicing inconclusive, KinaseGlo FLuc inactive, ALDH1A1 block 0.708µM, HTT cytoprotect inactive and HPGD inh inactive.
`N/C(=N\OC(=O)Cc1ccc(-c2ccccc2)cc1)c1cccnc1` gave HttQ103 aggreg inconclusive, Lamin A splicing inactive, KinaseGlo FLuc inactive, ALDH1A1 block inactive, HTT cytoprotect inactive and HPGD inh inactive.
For COc1ccc(NC(=S)NCc2ccco2)cc1 the results were HttQ103 aggreg inactive, Lamin A splicing inactive, KinaseGlo FLuc inactive, ALDH1A1 block inactive, HTT cytoprotect inactive and HPGD inh inactive.
For Cn1c(C(=O)OCC(=O)NCc2ccco2)cc2sccc21 the results were HttQ103 aggreg inactive, Lamin A splicing inactive, KinaseGlo FLuc inactive, ALDH1A1 block inconclusive, HTT cytoprotect inactive and HPGD inh inconclusive.
Screening COc1cccc(NC(=O)c2ccc(NC(=O)C(C)C)cc2)c1 returned HttQ103 aggreg inactive[9.22 µM], ALDH1A1 block inactive and HTT cytoprotect inactive[10 µM].
For Cc1cc(NS(=O)(=O)c2ccc(NC(=O)c3cc(-c4ccccc4Cl)nc4ccccc34)cc2)no1 the results were HttQ103 aggreg inactive, Lamin A splicing inactive, KinaseGlo FLuc inactive, ALDH1A1 block inactive, HTT cytoprotect inactive[0.074 µM] and HPGD inh inactive.
For Cc1ccc(C)c(C(=O)COc2ccccc2[N+](=O)[O-])c1 the results were HttQ103 aggreg inactive, Lamin A splicing inactive, KinaseGlo FLuc inactive, ALDH1A1 block inactive, HTT cytoprotect inactive[1.9 µM] and HPGD inh inactive.
COc1ccc(N(CC(=O)Nc2ccccc2F)S(=O)(=O)c2ccc(C)c([N+](=O)[O-])c2)cc1 was read as HttQ103 aggreg inactive, KinaseGlo FLuc inactive, ALDH1A1 block 11µM and HTT cytoprotect inactive[10 µM].
CC(=O)Nc1ccc(NC(=O)c2ccc(C3SCC(=O)N3CCc3ccccc3)cc2)cc1 (stereo not given) was read as HttQ103 aggreg inactive, Lamin A splicing inconclusive, KinaseGlo FLuc inactive, ALDH1A1 block 25µM, HTT cytoprotect inactive[0.074 µM] and HPGD inh inactive.
Screening O=C(Nc1ccc(Br)c(Cl)c1)c1ccco1 returned HttQ103 aggreg inactive, Lamin A splicing inactive, KinaseGlo FLuc inactive, ALDH1A1 block inactive, HTT cytoprotect inactive[0.074 µM] and HPGD inh 22µM.
Screening Cc1occc1C(=O)N1CCN(C(c2ccccc2)c2ccccc2)CC1 returned HttQ103 aggreg 20µM, Lamin A splicing inactive, KinaseGlo FLuc inactive, ALDH1A1 block inconclusive, HTT cytoprotect inactive[10 µM] and HPGD inh inactive.
For COc1ccc(-n2c(COc3ccc4c(c3)OCO4)nnc2SCC(=O)O)cc1 the results were HttQ103 aggreg inactive, KinaseGlo FLuc inactive, ALDH1A1 block 2.5µM and HTT cytoprotect inactive[10 µM].
Cc1onc(-c2ccccc2Cl)c1C(=O)Oc1ccc(Cl)cc1Cl was read as Lamin A splicing inactive.
For CNC(=O)c1ccc(Oc2ccc(C(=O)NC)cc2)cc1 the results were HttQ103 aggreg inconclusive, Lamin A splicing inactive, KinaseGlo FLuc inactive, ALDH1A1 block inactive, HTT cytoprotect inactive and HPGD inh 2.5µM.
Screening CCOC(=O)c1cc2n(c1/N=C/N(C)C)-c1ccccc1C2=O returned HttQ103 aggreg inactive, Lamin A splicing inactive, KinaseGlo FLuc inactive, ALDH1A1 block 17.8µM, HTT cytoprotect inactive[10 µM] and HPGD inh inactive.
For CC(C)CN1C=C2C(=O)C(C)(OC(=O)C3CCCC3)C(=O)C=C2C=C1c1ccsc1 (stereo not given) the results were HttQ103 aggreg inactive[9.22 µM], Lamin A splicing inactive[9.22 µM], KinaseGlo FLuc inactive[7.66 µM], ALDH1A1 block inactive[13.5 µM], HTT cytoprotect inactive[10 µM] and HPGD inh inactive.
For Cc1ccc(-n2c3nc(=O)[nH]c(=O)c-3cc3cc([N+](=O)[O-])ccc32)cc1C the results were HttQ103 aggreg inactive, Lamin A splicing inconclusive, KinaseGlo FLuc inactive, ALDH1A1 block inactive, HTT cytoprotect inactive[10 µM] and HPGD inh 32µM.
Screening COc1ccc(NC(=O)c2ccc3nccnc3c2)cc1 returned HttQ103 aggreg inactive, Lamin A splicing inactive, KinaseGlo FLuc inactive, ALDH1A1 block inactive, HTT cytoprotect inactive[10 µM] and HPGD inh inactive.
`CCOc1ccc(-c2cn3c(n2)sc2cc(C(=O)NCCCN4CCCCCC4)ccc23)cc1` gave Lamin A splicing inactive.
CCCOc1ccc(OCCSc2nnc(N)s2)cc1 was read as HttQ103 aggreg inactive, Lamin A splicing inconclusive, KinaseGlo FLuc inactive, ALDH1A1 block inactive, HTT cytoprotect inactive and HPGD inh 5µM.
Screening Cc1c(C(=O)N2CCOCC2)sc(NC(=O)c2ccc3c(c2)OCO3)c1C#N returned HttQ103 aggreg inactive, Lamin A splicing inactive, KinaseGlo FLuc inactive, ALDH1A1 block inactive, HTT cytoprotect inactive[10 µM] and HPGD inh inconclusive.
For O=[N+]([O-])c1ccc(N/N=C2/CCCCC2c2ccccn2)cc1 (stereo not given) the results were HttQ103 aggreg inactive, Lamin A splicing inactive, KinaseGlo FLuc inactive, ALDH1A1 block 0.045µM, HTT cytoprotect inactive[10 µM] and HPGD inh inactive.
`Cc1cc(SCC(=O)NC(=O)NCc2ccco2)nc2c(C)cccc12` gave HttQ103 aggreg inactive, Lamin A splicing inactive, KinaseGlo FLuc inactive, ALDH1A1 block 22µM, HTT cytoprotect inactive and HPGD inh inactive.
`O=C(N/N=C/C=C/c1ccco1)c1cnccn1` gave HttQ103 aggreg inactive[9.22 µM], ALDH1A1 block 3.2µM and HTT cytoprotect inactive[10 µM].
For O=[N+]([O-])c1ccc(CSc2nnc(Cc3ccccc3)o2)cc1 the results were HttQ103 aggreg inactive[9.22 µM] and HTT cytoprotect inactive[10 µM].
For CN(C)S(=O)(=O)c1cc(NC(=O)CN2CCCc3ccccc32)ccc1Cl the results were HttQ103 aggreg inconclusive, Lamin A splicing inactive[9.22 µM], KinaseGlo FLuc inactive, ALDH1A1 block 8.9µM and HTT cytoprotect inactive.
